Drawing on PubChem BioAssay (NCI), this text covers growth for 11 compounds.

Test in all cases: NCI-60 one-dose screen, 48 h (100 = growth as untreated, 0 = no growth, -100 = all killed)
One test has as its system OVCAR-8 ovarian. The note with it: 10 µM unless noted.
In another test the test system is OVCAR-5 ovarian. The following applies: 10 µM unless noted.
For another test, the system named is OVCAR-4 ovarian. The note with it: 10 µM unless noted.
Another test relates to SK-OV-3 ovarian. The following applies: 10 µM unless noted.
A further test relates to IGROV1 ovarian. The following applies: 10 µM unless noted.
The next test concerns OVCAR-3 ovarian. The note with it: 10 µM unless noted.
A further test deals with HS 578T breast. The following applies: 10 µM.
The next test concerns NCI/ADR-RES ovarian. The following applies: 10 µM unless noted.
A further test relates to T-47D breast. The following applies: 10 µM unless noted.
The subject of another test is BT-549 breast. The following applies: 10 µM unless noted.
The next test relates to MDA-MB-435 melanoma. The note with it: 10 µM unless noted.
The test system of the next test is SW-620 colon. The note with it: 10 µM unless noted.
The next test deals with MCF7 breast. The following applies: 10 µM unless noted.
The subject of another test is HCT-116 colon. The following applies: 10 µM unless noted.
The test system of a further test is HCC-2998 colon. The note with it: 10 µM unless noted.
The test system of another test is KM12 colon. The note with it: 10 µM unless noted.
In a further test the test system is RPMI-8226 leukemia. The following applies: 10 µM unless noted.

SMILES strings stand for the structures. About 83,000 compounds went through this panel and 20% of them were active in at least one assay; those are over-represented in the sample as a whole.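 Percent growth is the endpoint: 0 to 100 indicates growth inhibition (40 means 60% inhibition), 0 means no net growth, and negative values indicate cell death.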 Values without a mark were called inactive. The source made the active and inactive calls. The calls were made as follows: active = growth percent below 10; inactive = the rest.

Take `Cc1cc(C)c2c(NC(=O)Nc3ccc(Cl)c(Cl)c3)n[nH]c2n1`: the growth in the test with OVCAR-8 ovarian is 110%; in the test with OVCAR-5 ovarian it was 101%; in the test with OVCAR-4 ovarian, 93.2%; in the test on SK-OV-3 ovarian, 100%; in the test on IGROV1 ovarian it was 111%; in the test on OVCAR-3 ovarian it was 113%. Further, the growth was 114% in the test with HS 578T breast; 102% with NCI/ADR-RES ovarian; 93.3% in the test on T-47D breast; 104% in the test on BT-549 breast; 92.8% with MDA-MB-435 melanoma; 112% with SW-620 colon. The growth in the test with MCF7 breast was 82.6%; in the test on HCT-116 colon, 108%; in the test on HCC-2998 colon, 115%; with KM12 colon, 104%.
In the case of `CCCCCNCCCCCNc1cc(OC)cc2cccnc12`, the growth with OVCAR-8 ovarian is 101%; in the test on OVCAR-5 ovarian it was 87.2%; with OVCAR-4 ovarian, 37.1%; with SK-OV-3 ovarian, 91.2%; in the test with IGROV1 ovarian it was 98.3%; in the test on OVCAR-3 ovarian it was 75.6%. Further, the growth was 102% in the test with HS 578T breast; 88.6% in the test on NCI/ADR-RES ovarian; 68.1% with T-47D breast; 69.2% in the test with BT-549 breast; 103% in the test with MDA-MB-435 melanoma; 90.9% in the test with SW-620 colon. Besides, the growth is 50.6% with MCF7 breast, 63.5% with HCT-116 colon, 93.4% in the test on HCC-2998 colon and 103% with KM12 colon.
For `COc1ccc(CCN2COc3c([C@@H](C)CCC=C(C)C)ccc(C)c3C2)cc1OC`, the growth in the test with OVCAR-8 ovarian is 72.1%; with OVCAR-5 ovarian, 83%; in the test on OVCAR-4 ovarian it was 39.7%; in the test on SK-OV-3 ovarian, 82.6%; with IGROV1 ovarian it was 68.3%; in the test with OVCAR-3 ovarian, 30.2%. In addition, the growth was 76.9% with HS 578T breast; 44.6% with NCI/ADR-RES ovarian; -23% (active) with T-47D breast; 87.9% in the test with BT-549 breast; 61.4% in the test with MDA-MB-435 melanoma; 40.4% with SW-620 colon. Further, the growth with MCF7 breast is 40.6%; with HCT-116 colon, 25.9%; with HCC-2998 colon it was -70.3% (active); with KM12 colon, 51.8%.
For the compound `CC(=O)Nc1nonc1-c1nc2ccccc2n1Cc1ccc(C(C)(C)C)cc1`, the growth in the test with OVCAR-8 ovarian is 78.4%; with OVCAR-5 ovarian it was 93.5%; in the test with OVCAR-4 ovarian it was 81%; in the test on SK-OV-3 ovarian, 88.9%; in the test on IGROV1 ovarian it was 78.7%; in the test with OVCAR-3 ovarian, 71.3%. Besides, the growth is 27.1% in the test on HS 578T breast; 72.9% in the test on T-47D breast; 93.2% with BT-549 breast; 86% in the test on MDA-MB-435 melanoma; 58.9% in the test on MCF7 breast; 66.9% with HCT-116 colon. The growth in the test with KM12 colon was 69.3%.
For `c1ccc2c(c1)cnc1ccccc12`, the growth was 97.5% in the test on OVCAR-8 ovarian; 92.2% in the test on OVCAR-5 ovarian; 96.3% with OVCAR-4 ovarian; 96.1% in the test on SK-OV-3 ovarian; 121% with IGROV1 ovarian; 100% with HS 578T breast. Moreover, the growth in the test with NCI/ADR-RES ovarian was 101%; in the test with T-47D breast it was 96.8%; with BT-549 breast, 106%; in the test with MDA-MB-435 melanoma it was 102%; in the test on SW-620 colon, 98.5%; in the test with MCF7 breast, 94.3%. In addition, the values for the growth in the test with HCT-116 colon, in the test with HCC-2998 colon and with KM12 colon were 100%, 101% and 102%, respectively.
For `Nc1ccc(N(O)/C=C2\C=CC=CC2=O)cc1N`, the growth in the test with RPMI-8226 leukemia was 52.8%; in the test on OVCAR-8 ovarian it was 95.4%; with OVCAR-4 ovarian it was 99.6%; in the test with SK-OV-3 ovarian, 107%; in the test with IGROV1 ovarian, 80.2%; in the test on OVCAR-3 ovarian, 89.1%. In addition, the growth in the test with HS 578T breast is 94.2%; in the test on NCI/ADR-RES ovarian, 82%; with T-47D breast, 78.8%; with BT-549 breast, 103%; in the test with MDA-MB-435 melanoma, 97.7%; with SW-620 colon, 105%. Also, the growth is 115% in the test on MCF7 breast, 85.1% in the test with HCT-116 colon, 93.4% in the test with HCC-2998 colon and 83.3% in the test on KM12 colon.
Consider `COc1cc(/C=C/c2ccc3c(Br)cc(Br)c(O)c3n2)ccc1O`, for which the growth is 17.5% with OVCAR-8 ovarian; 63.2% in the test on OVCAR-5 ovarian; 58.2% in the test on SK-OV-3 ovarian; -44.8% (active) in the test with IGROV1 ovarian; 1.97% (active) in the test with OVCAR-3 ovarian; 3.67% (active) in the test with HS 578T breast. Moreover, the growth in the test on T-47D breast was 4.66% (active); in the test on MDA-MB-435 melanoma it was 32%; with SW-620 colon, 18.3%; with MCF7 breast it was 10.2%; in the test on HCT-116 colon, 1.68% (active); in the test with HCC-2998 colon, 35%. Further, the growth with KM12 colon was 20.8%.
Turning to `CC(OC(=O)Nc1cccc(Cl)c1)C(=O)O` (stereo not drawn), the growth in the test with OVCAR-8 ovarian was 95.3%; in the test on OVCAR-5 ovarian, 89.1%; in the test with SK-OV-3 ovarian it was 99.1%; in the test with IGROV1 ovarian, 104%; in the test on OVCAR-3 ovarian, 96.3%; in the test with HS 578T breast, 96.4%. The growth in the test with NCI/ADR-RES ovarian is 96.8%; in the test with BT-549 breast, 113%; in the test on MDA-MB-435 melanoma, 82.8%; in the test on SW-620 colon it was 99.5%; in the test with MCF7 breast it was 99.7%; in the test on HCT-116 colon, 97.2%. For the same compound, the growth with HCC-2998 colon was 99.8%.
Consider `CC(=O)OC1Oc2ccccc2-c2oc3nc(=N)n(C)c-3cc21` (stereo not drawn), for which the growth in the test with OVCAR-8 ovarian was 98.6%; in the test with OVCAR-5 ovarian it was 107%; with OVCAR-4 ovarian, 104%; in the test on SK-OV-3 ovarian, 104%; with IGROV1 ovarian it was 102%; in the test on HS 578T breast, 143%. Also, the growth is 96% with NCI/ADR-RES ovarian; 93.6% with T-47D breast; 128% in the test with BT-549 breast; 122% in the test on MDA-MB-435 melanoma; 104% in the test on SW-620 colon; 98.6% in the test on MCF7 breast. Further, the figures for the growth with HCT-116 colon, in the test on HCC-2998 colon and in the test with KM12 colon were 100%, 102% and 209%, respectively.
With `CCOC(=O)C(=CNc1ccccc1Cl)C(=O)OCC`, the growth is 91.4% in the test on OVCAR-8 ovarian; 100% in the test on OVCAR-5 ovarian; 91.7% with OVCAR-4 ovarian; 113% in the test with SK-OV-3 ovarian; 91.1% with IGROV1 ovarian; 129% in the test with HS 578T breast. Moreover, the growth is 91.4% in the test with NCI/ADR-RES ovarian; 95% with T-47D breast; 106% in the test on BT-549 breast; 76.9% with MDA-MB-435 melanoma; 98.4% with SW-620 colon; 93.8% in the test on MCF7 breast. Further, the growth is 97.9% in the test on HCT-116 colon, 102% in the test with HCC-2998 colon and 105% with KM12 colon.
On to `Cc1nc([C@H]2CC[C@H]3[C@@H]4CCC5=CC(=O)CC[C@]5(C)[C@H]4CC[C@]23C)cs1`, for which the growth is 47.9% with OVCAR-8 ovarian; 91.4% in the test with OVCAR-5 ovarian; 27.4% in the test with OVCAR-4 ovarian; 85.3% with SK-OV-3 ovarian; 109% in the test on IGROV1 ovarian; 95.9% in the test with OVCAR-3 ovarian. In addition, the growth was 104% in the test with HS 578T breast; 43.7% in the test on NCI/ADR-RES ovarian; 42% with T-47D breast; 66.8% with MDA-MB-435 melanoma; 73.3% in the test with SW-620 colon; 55.2% in the test on MCF7 breast. Besides, the growth with HCT-116 colon is 28.3%; in the test with HCC-2998 colon it was 61.1%; in the test on KM12 colon it was 65.9%.
